Reference: PubChem BioAssay (EPA / NIEHS)
Records with an inconclusive call do not appear. Active and inactive are the calls of the source. How the source made its calls: active means hit-call score of the fitted dose curve at least 0.9, where 1 is the maximum; inconclusive means response in the unintended direction; inactive means score below 0.9.

Each compound was assayed against Hepatocyte nuclear factor 4-alpha (Homo sapiens) (UniProt P41235) (assay: ATG_HNF4a_TRANS: Attagene TRANS-FACTORIAL HepG2 Assay for human Hepatocyte Nuclear Factor 4 alpha (HNF4a) (AID 2282982)). Conditions: HepG2 HNF4a transactivation reporter, mRNA readout.
Sequence of Hepatocyte nuclear factor 4-alpha (Homo sapiens) (P41235 whole entry, looked up, the tested form may be a part): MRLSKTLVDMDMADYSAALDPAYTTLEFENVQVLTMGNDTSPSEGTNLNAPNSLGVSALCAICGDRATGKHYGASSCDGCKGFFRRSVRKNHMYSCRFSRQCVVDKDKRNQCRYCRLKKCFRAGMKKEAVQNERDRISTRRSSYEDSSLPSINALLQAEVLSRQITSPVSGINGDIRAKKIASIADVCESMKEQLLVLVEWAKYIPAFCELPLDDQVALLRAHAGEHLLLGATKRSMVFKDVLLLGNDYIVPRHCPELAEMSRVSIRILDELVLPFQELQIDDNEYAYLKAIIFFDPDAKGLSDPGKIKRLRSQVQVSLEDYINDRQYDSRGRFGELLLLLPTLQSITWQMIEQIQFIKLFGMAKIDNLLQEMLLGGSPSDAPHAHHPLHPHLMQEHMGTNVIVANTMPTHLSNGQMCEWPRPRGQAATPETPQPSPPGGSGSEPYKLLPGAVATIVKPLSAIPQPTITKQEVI
Method in brief: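 In this trans-factorial format, a chimeric HNF4a-GAL4 fusion drives a GAL4-UAS reporter in transfected HepG2 liver cells. After 24 h treatment, reporter mRNA induction is measured by RT-PCR with capillary electrophoresis, relative to DMSO.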

Row | SMILES | outcome
1 | CC1(C)[C@H](C(=O)OCc2cccc(Oc3ccccc3)c2)[C@@H]1C=C(Cl)Cl | inactive
2 | O=C(O)CCCCCCCCCCC(=O)O | inactive
3 | CNCCCC12CCC(c3ccccc31)c1ccccc12 | inactive
4 | O=C(O)c1ccc([N+](=O)[O-])cc1 | inactive
5 | COCCOCCOCCOCCOCCO | inactive
6 | O=C(O)CCSCCC(=O)O | inactive
7 | Nc1ccc(F)c([N+](=O)[O-])c1 | inactive
8 | Cc1cccc(Nc2ccccc2C(=O)O)c1C | inactive
9 | CN1Cc2c(N)cccc2C(c2ccccc2)C1 (stereo not given) | inactive
10 | CCCCN | inactive
11 | CC(C)(CO)[N+](=O)[O-] | inactive
12 | Cc1cccc(C)c1[N+](=O)[O-] | inactive
13 | CCO[Si](CCCS)(OCC)OCC | inactive
14 | C=CC(=O)OCC(O)COc1ccccc1 (stereo not given) | inactive
15 | CCOC(=S)SSC(=S)OCC | inactive
16 | Nc1cccc(S(=O)(=O)c2cccc(N)c2)c1 | inactive
17 | O=C(O)CCCCC1CCSS1 (stereo not given) | inactive
18 | CC(=O)C(C)=O | inactive
19 | NCCOCCO | inactive
20 | CCCCOCCOCCSC#N | inactive
